Unmarked numbers belong to inactive results. Calls follow the shape of the full dose curve.
The compounds below were run against Acetylcholinesterase (Homo sapiens) (UniProt P22303) (assay: Acetylcholinesterase (AChE) small molecule antagonists: enzyme-based qHTS assay with human liver microsomes (AID 1347399; also: nearly all actives have a fitted effect of over 60% in size)). Conditions: Potency: qHTS inhibition; outcome: qHTS inhibition; series mostly up to 115 µM; activity change, negative = inhibition: at the top concentration.
Acetylcholinesterase (Homo sapiens), sequence (P22303 whole entry, looked up): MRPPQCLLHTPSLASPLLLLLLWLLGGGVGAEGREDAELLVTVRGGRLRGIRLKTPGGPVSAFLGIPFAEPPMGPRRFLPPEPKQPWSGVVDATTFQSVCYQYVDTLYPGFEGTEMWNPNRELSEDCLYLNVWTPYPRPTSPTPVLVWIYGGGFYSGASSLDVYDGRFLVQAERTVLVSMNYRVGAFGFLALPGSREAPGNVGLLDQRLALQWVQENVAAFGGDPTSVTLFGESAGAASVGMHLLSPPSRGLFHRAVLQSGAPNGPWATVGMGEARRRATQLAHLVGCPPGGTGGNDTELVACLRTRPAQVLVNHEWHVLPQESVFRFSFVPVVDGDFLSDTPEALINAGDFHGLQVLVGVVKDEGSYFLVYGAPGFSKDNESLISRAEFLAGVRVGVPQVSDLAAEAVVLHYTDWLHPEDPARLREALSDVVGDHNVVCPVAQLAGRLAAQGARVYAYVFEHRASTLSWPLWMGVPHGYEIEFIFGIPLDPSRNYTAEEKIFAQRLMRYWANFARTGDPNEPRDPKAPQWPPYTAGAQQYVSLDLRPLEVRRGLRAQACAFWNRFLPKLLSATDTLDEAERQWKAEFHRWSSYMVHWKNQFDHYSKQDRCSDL
Outline: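 Recombinant human AChE (50 mU/mL in the enzyme mix) and human liver microsomes (0.25 mg/mL final) were preincubated with compound and NADPH (0.25 mg/mL final) for 30 min at 37 C. Acetylthiocholine/DTNB was then added; thiocholine was read colorimetrically after 10 min at room temperature.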
For COc1ccc(C(=O)Nc2nc3ccccc3c(NCc3ccccc3)c2C#N)cc1, the “activity change, negative = inhibition” value was 5.39%. O=C(O)c1ccc2c(c1)nc(C(=O)NC1CCN(C3CC3)CC1)n2Cc1cc(-c2ccc(Cl)s2)on1 showed an activity change, negative = inhibition of 0.834% [at 23.6 µM]. C=C(C)C(=O)OCCOCCOC(=O)C(=C)C was tested, and the “activity change, negative = inhibition” value was 0.0764%. In the case of Cc1ccc(Nc2ccc(O)c3c2C(=O)c2ccccc2C3=O)cc1, the “activity change, negative = inhibition” value is reported as 0.17%. With CC1CC(=O)CC(C)(C)C1 (centres undefined) the “activity change, negative = inhibition” value was -0.619%. COCCc1ccccn1 was tested, and the “activity change, negative = inhibition” value was 0.84% [at 53 µM]. With NS(=O)(=O)c1ccccc1Cl the “activity change, negative = inhibition” value was -0.164%. CCCCC/C=C/CC1CC(=O)OC1=O (centres undefined) was tested, and the “activity change, negative = inhibition” value was 0.153%. In the case of CCCN(CCC)C(=O)C(CCC(=O)O)NC(=O)c1ccccc1 (centres undefined), the “activity change, negative = inhibition” value is reported as 1.9% [at 53 µM]. CC(=O)Nc1ccc(S(=O)(=O)Cl)cc1 was tested, and the “activity change, negative = inhibition” value was 1.05%. Cc1cccc(C)c1NC(=O)c1ccccc1C(=O)O was tested, and the “activity change, negative = inhibition” value was 0.168% [at 53 µM]. C#C[C@]1(OC(C)=O)CC[C@H]2[C@@H]3CCC4=C[C@@H](OC(C)=O)CC[C@@H]4[C@H]3CC[C@@]21C was tested, and the “activity change, negative = inhibition” value was 0.147% [at 53 µM]. With O=C(CO)[C@@H](O)[C@H](O)[C@@H](O)CO the “activity change, negative = inhibition” value was -0.168% [at 53 µM]. CC(=O)OC(C)(C)Cc1ccccc1 was tested, and the “activity change, negative = inhibition” value was -0.614%. C[C@H](CCC(=O)O)[C@H]1CC[C@H]2[C@@H]3[C@H](O)C[C@@H]4C[C@H](O)CC[C@]4(C)[C@H]3C[C@H](O)[C@]12C was tested, and the “activity change, negative = inhibition” value was -0.882% [at 53 µM]. In the case of CCCCCCCCCCCCCCCCCC(=O)OCCCCCCCCCCCCCC(C)C, the “activity change, negative = inhibition” value is reported as 3.39%. With CC(=O)Nc1ccc(S(=O)(=O)Nc2cc(C)on2)cc1 the “activity change, negative = inhibition” value was -0.978% [at 53 µM]. COC(=O)c1ccc(OC)cc1 was tested, and the “activity change, negative = inhibition” value was -0.0065%. For CN(C)c1ccc(SC#N)cc1, the “activity change, negative = inhibition” value was -0.327%. CC(=O)OCC(=O)Nc1cc(C#N)cc(NC(=O)COC(C)=O)c1Cl was tested, and the “activity change, negative = inhibition” value was 1.68% [at 53 µM]. In the case of CCCCCCCCCCOCC(O)CN (centres undefined), the “activity change, negative = inhibition” value is reported as -1.18% [at 53 µM]. In the case of CCCCCCCCCCCCCCCCOP(=O)([O-])OCC[N+](C)(C)C, the “activity change, negative = inhibition” value is reported as 2.27% [at 53 µM]. For N#CCCCC(C#N)CCC#N (centres undefined), the “activity change, negative = inhibition” value was 0.291%. With CC(=O)OCC(=O)[C@@]1(O)CC[C@H]2[C@@H]3CCC4=CC(=O)C=C[C@]4(C)[C@@]3(F)[C@@H](O)C[C@@]21C the “activity change, negative = inhibition” value was -0.317% [at 53 µM]. CCC(C)COC(=O)CC(C)C (centres undefined) was tested, and the “activity change, negative = inhibition” value was 0.157%. With CC=O the “activity change, negative = inhibition” value was -0.892%. For CCCCCCCCCCCCCCCC/C=C/C1CC(=O)OC1=O (centres undefined), the “activity change, negative = inhibition” value was 2.74% [at 53 µM]. With COc1ccnc(CS(=O)c2nc3cc(OC(F)F)ccc3[nH]2)c1OC (centres undefined) the “activity change, negative = inhibition” value was 1.31%. For C[C@H]1O[C@@H](O[C@H]2CC[C@@]3(C)[C@H](CC[C@@H]4[C@@H]3C[C@@H](O)[C@]3(C)[C@@H](C5=CC(=O)OC5)CC[C@]43O)C2)C[C@H](O)[C@@H]1O[C@H]1C[C@H](O)[C@H](O[C@H]2C[C@H](O)[C@H](O[C@@H]3O[C@H](CO)[C@@H](O)[C@H](O)[C@H]3O)[C@@H](C)O2)[C@@H](C)O1, the “activity change, negative = inhibition” value was 1.76% [at 53 µM]. In the case of CC1=CCC(C(C)C)C=C1 (centres undefined), the “activity change, negative = inhibition” value is reported as -0.746%. With C[C@H]1c2cccc(O)c2C(O)=C2C(=O)[C@]3(O)C(O)=C(C(N)=O)C(=O)[C@@H](N(C)C)[C@@H]3[C@@H](O)[C@@H]21 the “activity change, negative = inhibition” value was -0.738% [at 53 µM]. In the case of OC1CCC(C2CCCCC2)CC1 (centres undefined), the “activity change, negative = inhibition” value is reported as -0.0718%. With CCOC(=O)Nc1ccc2c(c1)N(C(=O)CCN1CCOCC1)c1ccccc1S2 the “activity change, negative = inhibition” value was 2.39% [at 53 µM]. CC(C)CC(O)CC(C)C was tested, and the “activity change, negative = inhibition” value was 0.957%. In the case of Cc1ccc(C(C)c2ccc(C)c(C)c2)cc1C, the “activity change, negative = inhibition” value is reported as -0.153%. With COc1c(N2CCNC(C)C2)c(F)cc2c(=O)c(C(=O)O)cn(C3CC3)c12 (centres undefined) the “activity change, negative = inhibition” value was -1.84% [at 53 µM]. CC(COc1ccccc1)NC(C)C(O)c1ccc(O)cc1 (centres undefined) was tested, and the “activity change, negative = inhibition” value was 1.51% [at 53 µM]. For CCOc1ccccc1OCC, the “activity change, negative = inhibition” value was -0.0162%. Clc1ccnc(Cl)n1 was tested, and the “activity change, negative = inhibition” value was -6.31%.

From PubChem BioAssay (Tox21)
% is scaled to controls: 0 for no effect and ±100 for the full control effect.
